The full list was thinned out, with hits kept by preference.
HT1080NT lethal: kills 2HG-producing HT-1080-NT fibrosarcoma cells; 360,000 tested, 1.6% active; AID 686970; HT-1080-NT fibrosarcoma viability, CellTiter-Glo ATP luminescence, 48 h; Potency, µM (series often up to 46.1 µM), for the others: at the highest dose activity, negative = less viability, hits mostly cytotoxic;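 further: NT is the 2HG producing partner of a matched IDH1 knockdown line; potency means the concentration at half of the fitted maximal effect; 0% = DMSO-treated cells and -100% = media-only wells without cells; nearly all actives have a fitted effect of over 55% in size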
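A 48-hour cytotoxicity screen used HT-1080-NT cells plated 2 hours before compound delivery. ATP-based CellTiter-Glo luminescence measured viability, normalized to DMSO and no-cell controls.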
DT40 TDP1 no CPT: qHTS for Inhibitors of human tyrosyl-DNA phosphodiesterase 1 (TDP1): qHTS in cells in absence of CPT; Potency, µM (series often up to 46.2 µM), for inactives: top-dose activity change, negative = growth inhibition, most hits filed as inhibitors; 420,000 tested, 15% active; DT40 Tdp1-/- hTDP1 cells, no CPT, ATP luminescence, 48 h; further: potency means the concentration at half of the fitted maximal effect; nearly all actives have a fitted effect of over 55% in size
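Camptothecin absent (DMSO only). Human TDP1-complemented DT40 knockout cells, 400 cells/well, 37 °C for minimum 48 hr; ATP measured via CellTiter-Glo, 30 min dark incubation, luminescence.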
DT40 TDP1 CPT: DT40-hTDP1 cell growth loss with CPT. Potency, µM (highest dose often 46.2 µM), for inactives: at the top dose activity change, negative = growth inhibition, actives largely listed as inhibitors. 420,000 tested, 12% active. chicken DT40 Tdp1-/-;hTDP1 cells + 20 nM CPT, ATP luminescence, 48 h. AID 686979; further: potency means the concentration at half of the fitted maximal effect; nearly all actives have a fitted effect of over 55% in size
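Chicken DT40 Tdp1-/- cells stably complemented with human TDP1 were seeded at 400 cells/well in medium containing 20 nM camptothecin, exposed to pin-transferred compounds, and grown at 37 °C for at least 48 hr. Viability was read as ATP luminescence.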
IL-1B inflam inh: inflammasome signaling inhibition, IL-1 beta readout. 360,000 tested, 4.7% active. activity change, % at 57.5 µM. AID 743279. THP-1 LPS/ATP IL-1B secretion, AlphaLISA, 16 h; stronger effect = lower value; in the data active means activity change below about -50%; inconclusive means mostly about -30% to -49%
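THP-1 cells pretreated 1 hr with compounds (up to 57.5 uM final), then stimulated with LPS (250 ng/mL final) plus ATP (1.25 mM final); secreted IL-1B measured by AlphaLISA after 16 hr, decreased signal indicating inhibition.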
HT1080 IDH1KD tx: kills HT-1080 cells with IDH1 knockdown; HT-1080 IDH1 knockdown viability, ATP luminescence, 48 h; Potency, µM (highest dose often 46.1 µM), inactives show at the top dose activity, negative = toxicity, actives largely listed as cytotoxic; 360,000 tested, 2% active; AID 686971;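 further: potency means the concentration at half of the fitted maximal effect; 0% = DMSO wells and -100% = cell-free medium wells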
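Knockdown cells (IDH1KD HT-1080) received compounds 2 h after plating at 750 cells/well and were kept 48 h at 37 °C in 5% FBS RPMI. A CellTiter-Glo luminescence read gave % activity for curve fitting.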
12-LOX inh: ALOX12 (human) lipoxygenase inhibition. P18054. purified 12hLO, xylenol orange hydroperoxide absorbance. Potency, µM (top dose mostly 108 µM), without a hit: top-dose activity change, negative = inhibition, actives largely listed as inhibitors. 580,000 tested, 1.1% active. AID 1671190; further: potency means the concentration at half of the fitted maximal effect
Target sequence (P18054 whole entry, looked up): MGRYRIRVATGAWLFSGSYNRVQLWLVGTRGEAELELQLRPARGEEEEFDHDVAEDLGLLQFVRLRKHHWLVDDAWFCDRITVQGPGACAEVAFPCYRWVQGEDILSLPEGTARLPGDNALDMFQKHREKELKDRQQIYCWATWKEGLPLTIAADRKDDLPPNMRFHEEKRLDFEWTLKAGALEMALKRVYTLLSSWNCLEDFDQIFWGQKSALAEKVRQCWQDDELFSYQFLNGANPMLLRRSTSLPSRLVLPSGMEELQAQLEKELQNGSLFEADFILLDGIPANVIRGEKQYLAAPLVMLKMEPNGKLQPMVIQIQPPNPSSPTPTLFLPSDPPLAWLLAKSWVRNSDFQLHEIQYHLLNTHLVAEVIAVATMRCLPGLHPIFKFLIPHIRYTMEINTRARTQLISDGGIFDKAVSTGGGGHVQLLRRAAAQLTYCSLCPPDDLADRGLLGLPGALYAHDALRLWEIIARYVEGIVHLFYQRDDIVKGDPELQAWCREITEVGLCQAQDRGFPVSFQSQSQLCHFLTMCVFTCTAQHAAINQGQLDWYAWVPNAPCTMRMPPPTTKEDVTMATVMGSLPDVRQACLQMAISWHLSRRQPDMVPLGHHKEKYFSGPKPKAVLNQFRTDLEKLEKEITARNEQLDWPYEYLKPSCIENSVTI
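Hydroperoxide product was detected by ferrous iron/xylenol orange as the 573 to 405 nm absorbance ratio. Arachidonic acid at 40 uM (final) was turned over for 30 min at room temperature by 150 nM human 12hLO, pH 7.0 Hepes buffer, after 15 min compound preincubation.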
The depositor's hits bear a star; i = inactive; ? = inconclusive; . = no result given; [ ] = dose if it differs, or a comment. Unless noted, the call rests on the fitted dose curve; in most records, active means well fitted curve in the direction sought with a large enough effect; inconclusive means small, poorly fitted or top-dose-only effect, or another doubt; inactive means no such curve, though single readings can be large; an effect the other way counts as inactive or inconclusive. Unless noted, on the % scale 0 is the no-effect control and ±100 the full control effect.

SMILES	HT1080NT lethal	DT40 TDP1 no CPT	DT40 TDP1 CPT	IL-1B inflam inh	HT1080 IDH1KD tx	12-LOX inh
O=C(NC1CCCCCC1)c1ccc2c(c1)sc1nc(-c3ccccc3)cn12	.	16µM*	9.2µM*	.	.	-17%
CCC(C)NC(=O)NC1CCN(c2nc3ccccc3n(C)c2=O)CC1 (stereo unspecified)	.	.	.	.	.	-14%
Cc1ccc2c(n1)N(C)[C@H](CO)CCN(Cc1ccc(C(C)C)cc1)C2	.	.	.	.	.	3%[176 µM]
O=C(Nc1cccc(S(=O)(=O)N2CCOCC2)c1)c1cn(-c2ccccc2)nc1-c1ccc(F)cc1	15%	?	?	55	16%	-2%
Cc1ccc2oc(=O)c(-c3nc(-c4ccccn4)no3)cc2c1	.	.	.	.	.	-6%
O=S(=O)(c1cccs1)N1CCN(c2ccnc3cc(Cl)ccc23)CC1	?	23µM*	13µM*	.	?	20%
Cc1cccnc1NC(=O)c1ccc([N+](=O)[O-])o1	-1%	?	?	?	16%	-8%
NCc1ccc(-c2ccc(F)cc2)cc1	.	.	.	.	.	7%[12.5 µM]
N/C(=N\c1nc2ccccc2o1)NC(=O)/C=C/c1ccccc1	?	18µM*	?	-12	-23%	14%
COc1cc(OC)c(N2CC(C(=O)Nc3c(C)nn(C)c3C)CC2=O)cc1Cl (stereo unspecified)	.	.	.	.	.	-16%
Cc1cc(C)cc(NC(=O)N2CCCC2c2ccco2)c1 (stereo unspecified)	.	.	.	.	.	7%
COc1cc(OC)cc(C(=O)NC2CCSc3ccccc32)c1 (stereo unspecified)	-1%	23µM*	?	-5	-8%	79%
CCNC(=O)NC(=O)C(C)OC(=O)CSc1ccc(Br)cc1 (stereo unspecified)	.	.	.	.	.	0%
Cc1noc(C)c1COC(=O)CCN1c2ccccc2Sc2ccccc21	1%	21µM*	?	-16	-8%	0%
CN(C)C(=O)c1ccc(-c2nc(NC3CCNCC3)c3ccccc3n2)cc1	.	-7%	-4%	.	.	?
CC(CNC(=O)c1ccc2nccnc2c1)c1ccccc1 (stereo unspecified)	.	.	.	.	.	-11%
Cc1nc(-c2ccc(S(=O)(=O)Nc3ccc(C(C)C)cc3)cc2)co1	.	.	.	.	.	1%
O=C(Nc1ccc(N2CCCCC2)c(S(=O)(=O)Nc2ccccc2Cl)c1)c1cccnc1	0%	?	-28%	?	-29%	?
CN1C(=O)C(Cl)(Cl)C(=O)c2ccccc21	18µM*	16µM*	15µM*	-91*	?	.
CS(=O)(=O)Nc1cccc(C(=O)CC2(O)C(=O)Nc3ccc(Br)cc32)c1 (stereo unspecified)	0%	21µM*	?	39	0%	0%
COc1cccc(-c2cnc(C(O)c3ccc(Cl)c(Cl)c3)[nH]2)c1 (stereo unspecified)	-4%	?	21µM*	21	-18%	-3%
Cc1ccnc(NC(=O)CCc2ncc(-c3ccccc3F)o2)c1	.	.	.	.	.	18%
CCOc1ccccc1CNS(=O)(=O)c1ccc2c(c1)oc(=O)n2C	8%	-5%	?	-17	11%	4µM*
CC1=C(C(=O)N(C(C)C)C(C)C)CC(CC(=O)NC2CCCC2)C(=O)N1CCC1=CCCCC1 (stereo unspecified)	6%	23µM*	?	?	13%	12%
Cc1ccc(C(O)(C(=O)NN(C(=O)c2ccccc2)c2ccccc2)c2ccc(C)cc2)cc1	-18%	?	?	4	-21%	-7%
Clc1ccc(CON/C=N/c2ncnc3sccc23)c(Cl)c1	-16%	10µM*	13µM*	?	-8%	-9%

Screening data as filed in PubChem.
